AMA1 RON2 block – disrupts binding of P. falciparum AMA1 to RON2 | 0.2% of 360,000 active | Potency, µM (highest dose often 58.2 µM), inactives show top-dose activity change, negative = inhibition, hits mostly inhibitors | AlphaScreen AMA1-biotinylated RON2 peptide binding | AID 720542;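 also: potency is read from the fitted curve at half-maximal effect; 0% = vehicle wells and -100% = peptide control; nearly all actives have a fitted effect of over 45% in size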
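AMA1 (3D7) with his tag at 25 nM final met compounds first, then biotinylated RON2 peptide at 25 nM; detection used donor plus acceptor beads, 10 µg/mL apiece, read by AlphaScreen after 30 min at room temperature.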
Pf growth 48h – P. falciparum growth inhibition at 48 hours (one generation); P. falciparum luciferase growth in erythrocytes, 48 h; Potency, µM (series often up to 28.7 µM), for the others: top-dose activity change, negative = inhibition, hits mostly inhibitors; 5.9% of 310,000 active; also: potency is read from the fitted curve at half-maximal effect; % is scaled to controls: 0 for no effect and ±100 for the full control effect
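Luciferase-expressing parasites in RBCs, 2% Hct / 0.1% parasitemia final; RPMI 1640 + 0.5% Albumax; 37 C, 5% CO2, one generation; luminescence read-out, lower signal = inhibition.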
HCV inh – inhibitors of hepatitis C virus infection; Huh7.5.1 HCVcc-Cre infection, luciferase reporter, 44 h; Potency, µM (series often up to 41.8 µM), inactives show at the top dose activity change, negative = inhibition, hits mostly inhibitors; 3.4% of 340,000 active; AID 651820; also: potency is read from the fitted curve at half-maximal effect; % is scaled to controls: 0 for no effect and ±100 for the full control effect
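Antiviral activity was scored by luciferase reporter output from cells infected with HCVcc-Cre (~0.5 moi) in presence of compound, 44 h infection period, cells seeded 1,000/well 4 h prior.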
Shiga inhibitor – blocks Shiga toxin action in Vero cells; Vero cells, Shiga toxin protein synthesis inhibition reporter; inhibition, % at 38.7 µM; 9.2% of 290,000 active; AID 2315; in the data active = inhibition mostly above about 28%, no sharp cut-off; inactive = mostly below about 43%; also: 0% is about no effect
Pf growth 96h – P. falciparum growth inhibition at 96 hours; 6.9% of 320,000 active; Potency, µM (highest dose often 28.7 µM), without a hit: top-dose activity change, negative = inhibition, actives largely listed as inhibitors; P. falciparum luciferase reporter growth, 96 h; AID 504834; also: potency is read from the fitted curve at half-maximal effect; % is scaled to controls: 0 for no effect and ±100 for the full control effect
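Two-generation exposure (96 h) targets delayed-death phenotype. Reporter parasites carrying integrated firefly luciferase, in red cells at 2% hematocrit and 0.05% parasitemia final, kept at 37 C, 5% CO2; luminescence loss indicates inhibition.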
CHX counter – affects cycloheximide protein synthesis inhibition readout, counter-screen; cell reporter, cycloheximide protein synthesis inhibition counterscreen; max response, %; 12% of 300,000 active; AID 2314; in the data active = max response mostly above about 13%, no sharp cut-off; inactive = mostly below about 14%; also: read at 38.3 µM for the half of the compounds with a filed dose; 0% is about no effect
* marks the source's active call; other numbers are inactive results; ? = inconclusive; . = no result given; [ ] = another dose, or the depositor's remark. Compounds with a hit are over-represented: about 21% of the library has one in this group of screens. Unless noted, calls follow the shape of the dose curve; as a rule, active = well fitted curve in the direction sought with a large enough effect; inconclusive = small, poorly fitted or top-dose-only effect, or another doubt; inactive = no such curve, though single readings can be large; an effect the other way counts as inactive or inconclusive.

SMILES | AMA1 RON2 block | Pf growth 48h | HCV inh | Shiga inhibitor | Pf growth 96h | CHX counter
COc1cc(OC)cc(C(=O)NCC(=O)OC2CCCCC2=O)c1 (centres undefined) | -1% | ? | 8% | . | -29% | .
COCCN(CCOc1cc(C)cc(C)c1)Cc1ccc(Cl)cc1 | 13% | ? | 6% | -4 | ? | -1
Fc1ccc(C(c2nnnn2C2CCCC2)N2CCN(Cc3ccncc3)CC2)cc1 (centres undefined) | 4% | -14% | -4% | -21 | 12% | -4
CN(C)c1ccc(/C=N/N=C(N)N)cc1[N+](=O)[O-] | -4% | 2.1µM* | 1% | 3 | 281% | -1
COc1ccc(C2=NN(C(=O)CSc3nc4ccccc4s3)C(c3ccc(F)cc3)C2)cc1 (centres undefined) | -5% | ? | ? | -1 | ? | -7
O=C(CSc1nnc(-c2ccc(O)cc2)o1)NNC(=O)c1ccncc1 | 89% | 18% | 17% | 2 | 51% | -3
FC(F)Sc1ccc(NC(=S)NC(c2ccccc2)c2ccccc2)cc1 | 93% | -46% | ? | 4 | ? | 6
N#CC(C#N)=c1ccc2c(c1)NC1(CCCCC1)N=2 | 22µM* | ? | ? | 65* | ? | 37*
CCCCCc1nc2ccccc2c(=O)n1N | 2% | -12% | 22% | -13 | ? | 22*
C=CCn1c(SCC(=O)OCC)nc2cc(C(=O)NCc3ccco3)ccc2c1=O | 3% | . | ? | -2 | 7.4µM* | -6
COc1ccc(/C=C2/CCC(CN3CCOCC3)C2=O)cc1 (centres undefined) | -4% | . | 5µM* | . | . | .
CC(=O)N(CCc1cccc(C)c1)Cc1cc2cc(C)ccc2[nH]c1=O | 0% | -4% | -5% | -4 | 251% | -3
C/C(=N\NC(=O)c1ccncc1)c1cc2ccccc2o1 | -22% | 0% | -11% | 14 | 13% | -1
CCCn1cc(CN2CCC(Cc3ccccc3)(C(=O)OCC)CC2)c(C)n1 | -1% | 0% | -19% | 10 | 10µM* | -2
COc1cccc(/C=C2/C(=O)NN(c3ccc(F)cc3)C2=O)c1 | -9% | 48% | 23% | -1 | 23% | -3
O=C(/C=C/c1ccccc1)Nc1ccc(NC(=O)c2cccs2)cc1 | 4% | -3% | -13% | 3 | 3% | -5
CCOC(=O)C1(Cc2cccc(F)c2)CCN(C2CCOCC2)CC1 | 16% | 0% | -23% | -11 | -3% | 6
CC(=O)c1ccc(N2CCN(c3ncccn3)CC2)cc1 | 2% | 80% | -7% | 48 | 70% | 29*
CCOC(=O)C1CCN(C/C=C/c2ccccc2[N+](=O)[O-])CC1 | -30% | 1% | 18% | 4 | 227% | -2
O=[N+]([O-])c1cccc(/C=N/N2CCN(c3ccccn3)CC2)c1 | 0% | 33% | 1% | 1 | -27% | 15*
COc1ccc(N(C(=O)CCl)C(C)(C(=O)Nc2c(C)cccc2C)c2ccccn2)cc1 (centres undefined) | 14% | 4.7µM* | 32% | -1 | ? | -1
C[C@]12CC[C@@H]3c4cc(O)c(O)cc4CC[C@H]3[C@@H]1CC[C@@H]2O | ? | . | 13µM* | 25 | . | 2
CC(C)NC(=O)CN(C(=O)CCC(=O)Nc1nccs1)c1ccc2c(c1)OCO2 | 7% | 20% | -10% | -2 | 13µM* | -1
O=C(Nc1cccnc1)c1cc(-c2ccc3c(c2)OCO3)on1 | 19% | 20% | 13% | 89* | 163% | 30*
COc1ccc(-c2nn(-c3ccccc3)cc2C(=O)NC2CCC(C)CC2)cc1 (centres undefined) | -4% | -14% | -18% | . | 24% | .
SMILES | AMA1 RON2 block | Pf growth 48h | HCV inh | Shiga inhibitor | Pf growth 96h | CHX counter
CC(C)OC(=O)CSc1nnc2c3ccccc3n(C)c2n1 | -2% | 9% | 20% | -2 | -11% | -2
N/C(=N\OC(=O)/C=C/c1ccccc1Cl)c1cccnc1 | -18% | 97% | -3% | 112* | ? | 63*
Cc1ccc(CCCNC(=O)C2CCC(=O)N(Cc3cccc(F)c3)C2)cc1 (centres undefined) | 2% | ? | 11% | -2 | 7% | 14*
CCN(CC)c1ccc(S(=O)(=O)N2CCOCC2)cc1NC(=O)CN1C(=O)NC2(CCCC2)C1=O | 3% | ? | 2% | -5 | ? | -5
CCOC(=O)c1c(-c2ccccc2)csc1NC(=O)CSc1nnc(C)s1 | 7% | 2.9µM* | ? | -12 | ? | -5
O=C(COc1cccc(NC(=O)c2ccco2)c1)c1ccc(F)cc1 | 4% | -21% | 3% | 25* | . | 15*
Cc1cccc(C(=O)Nc2ccc(O)cc2)c1 | 3% | 69% | 2% | 37 | -7% | 30*
O=S1(=O)N[C@H](Cc2ccccc2)COc2cc(N3CC[C@H](O)C3)ccc21 | 1% | . | . | . | . | .
Cc1cc(C)c(C)c(S(=O)(=O)NCc2ccc(C(=O)N3CCCC3)cc2)c1C | -11% | 6.6µM* | -9% | -7 | ? | 0
COc1cc(CNC(=O)c2ccc3oc(C(C)C)nc3c2)cc(OC)c1 | 7% | ? | -29% | 15 | 11% | 14*
OCCC1CN(C2CCC2)CCN1Cc1ccc(F)c(F)c1 (centres undefined) | -19% | -1% | 16% | -15 | 12µM* | -1
CCN1C[C@@H]2[C@@H]3C(=O)N(C)C(=O)[C@@H]3[C@](CC)(C1=O)N2C(=O)c1ccc(C)cc1 | 5% | . | 2% | . | . | .
COc1cccc(OCC(O)CN2CCN(C)CC2)c1 (centres undefined) | -24% | 12% | 27% | -3 | 12% | -1
COc1cccc(/C=C/C(=O)Oc2ccc(C(=O)c3ccc(F)cc3)cc2)c1 | 27% | 12% | 8% | -9 | 4% | -7
COc1ccc(CN2CCC(CO)(CCOc3ccccc3)CC2)c(OC)c1C | 15% | 3.7µM* | ? | -12 | -6% | -3
Cc1cc2c(cc1C)-c1nnnn1C(C)(C)C2 | 6% | 49% | ? | 59* | -9% | 17
CC1(C)Oc2ccc3ccc(=O)oc3c2/C(=C/NC2CCCCC2)C1=O | -29% | ? | 10µM* | -4 | ? | -1
CSc1cccc(NC(=O)C2(S(=O)(=O)c3ccc(C)cc3)CC2)c1 | -8% | 23% | -5% | 19 | -18% | 12
CCn1c(=O)n(CC)c2cc(S(=O)(=O)N3CCc4ccccc43)ccc21 | -14% | ? | 13µM* | -15 | . | -1
COc1ccc(/C=N/NC(=O)COc2ccccc2-c2ccccc2)cc1 | -5% | ? | 5.6µM* | -6 | ? | -3
Cn1c(=O)c2c(nc(SC3C(=O)CC(C)(C)CC3=O)n2C)n(C)c1=O | 0% | 24% | 5% | 7 | 12µM* | -5
